FBPA coupling cs: qHTS Assay for Inhibitors of Fructose-1,6-bisphosphate Aldolase from Giardia Lamblia: Coupling assay counterscreen; coupling enzyme system counterscreen, AmpLite Red fluorescence; activity change, negative = inhibition, % at 58.2 µM, hits read low; hit rate 0.67% among 290,000; in the data active means activity change below about -30%
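Activity here indicates interference with the coupling reaction, not aldolase inhibition. Compounds at 57.5 uM final met coupling enzymes for 10 min at RT; substrate and AmpLite Red detection followed, with a 525/598 nm fluorescence read after 20 min.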
gsp ag: qHTS for Agonist of gsp, the Etiologic Mutation Responsible for Fibrous Dysplasia/McCune-Albright Syndrome: qHTS; Potency, µM (highest dose often 76.9 µM), hits mostly activators; hit rate 0.13% among 340,000; gsp mutant cells, cAMP HTRF, 30 min; AID 624287, 2012; active means well fitted activation curve with a large enough effect; inconclusive means small, poorly fitted or top-dose-only effect, or another doubt; inactive means no such curve, though single readings can be large or run the other way; cell line not stated here;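 further: phosphodiesterase inhibitor Ro 20-1724 added with compounds to block cAMP breakdown; nearly all actives have a fitted effect of over 60% in size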
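Cells in DMEM/10% FBS with G418 were pretreated with compounds in DMSO plus […] (300 uM stock) for 30 min at 37C. cAMP was measured by HTRF (cAMP-d2 plus anti-cAMP antibody-K) after 30 min at room temperature.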
Giardia killer: Small Molecules that selectively kill Giardia lamblia: qHTS; AID 540267, 2011; hit rate 0.15% among 340,000; Giardia lamblia trophozoite viability; activity change, % at 7.66 µM, hits read low; in the data active means activity change below about -80%; inconclusive means between about -30% and that limit;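 further: parasites exposed to compound for two days anaerobically before the ATP read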
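Media and compound were dispensed first, then trophozoites at 100 cells/well; plates sat 48 hrs at 37 deg C without oxygen before ATP luminescence reagent was added and read after 15-30 min at room temperature.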
gsp antag: qHTS for Antagonists of gsp, the Etiologic Mutation Responsible for Fibrous Dysplasia/McCune-Albright Syndrome: qHTS. Potency, µM (highest dose often 76.9 µM), most hits filed as inhibitors. gsp-mutant cells, cAMP HTRF, 30 min. AID 624288, 2012. hit rate 0.4% among 340,000; calls by dose curve; cell line not stated here;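 further: intracellular cAMP measured with PDE inhibitor Ro 20-1724 present during compound exposure; nearly all actives have a fitted effect of over 65% in size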
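HTRF cAMP read-out (cAMP-d2 plus anti-cAMP antibody-K in lysis buffer, 30 min RT). Before lysis, cells are exposed to compounds with […] for 30 min at 37C in DPBS containing Ca/Mg, BSA and Tween 20.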
RXFP1 ag: qHTS Assay for Agonists of the Relaxin Receptor RXFP1; Relaxin receptor 1 (Homo sapiens), Q9HBX9; HEK293T-RXFP1 cAMP TR-FRET, 30 min; response scale: percent of porcine relaxin response, buffer zero; Potency, µM (highest dose often 57.5 µM), actives largely listed as activators; hit rate 0.3% among 370,000; active means well fitted activation curve with a large enough effect; inconclusive means small, poorly fitted or top-dose-only effect; further: nearly all actives have a fitted effect of over 60% in size
Target sequence (Q9HBX9 whole entry, looked up): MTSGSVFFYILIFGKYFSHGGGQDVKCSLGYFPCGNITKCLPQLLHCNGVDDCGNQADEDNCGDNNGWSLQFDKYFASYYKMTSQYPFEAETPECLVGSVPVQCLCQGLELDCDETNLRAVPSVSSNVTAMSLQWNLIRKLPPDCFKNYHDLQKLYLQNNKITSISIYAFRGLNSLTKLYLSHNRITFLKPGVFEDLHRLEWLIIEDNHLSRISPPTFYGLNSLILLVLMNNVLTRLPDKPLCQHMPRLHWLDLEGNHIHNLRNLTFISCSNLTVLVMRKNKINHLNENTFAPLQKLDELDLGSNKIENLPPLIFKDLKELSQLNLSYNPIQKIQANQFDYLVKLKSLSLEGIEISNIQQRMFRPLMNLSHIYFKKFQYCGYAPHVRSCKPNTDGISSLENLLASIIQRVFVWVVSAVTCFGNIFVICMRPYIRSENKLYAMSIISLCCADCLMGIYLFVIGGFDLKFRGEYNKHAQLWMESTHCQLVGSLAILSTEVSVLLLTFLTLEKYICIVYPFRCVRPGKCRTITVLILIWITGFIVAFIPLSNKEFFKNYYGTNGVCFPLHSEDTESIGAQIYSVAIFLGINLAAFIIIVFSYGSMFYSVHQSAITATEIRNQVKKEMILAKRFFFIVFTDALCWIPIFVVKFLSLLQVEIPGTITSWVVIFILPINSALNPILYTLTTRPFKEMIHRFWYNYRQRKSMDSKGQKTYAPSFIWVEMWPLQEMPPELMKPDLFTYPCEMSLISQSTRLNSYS
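Agonist response is measured as cAMP accumulation in an RXFP1-transfected HEK293T line under PDE4 inhibition. Values are scaled between buffer-only and 29 nM porcine relaxin, and EC50s come from standard Hill equation fits.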
RXFP1 antagonist: qHTS Assay for Antagonists of the Relaxin Receptor RXFP1; Relaxin receptor 1 (Homo sapiens), Q9HBX9; HEK293-RXFP1, relaxin-stimulated cAMP HTRF, 30 min; stronger effect = lower value; activity change, negative = inhibition, % at 57.5 µM; hit rate 0.59% among 350,000; AID 1259400, 2018;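 active means activity change of -60% or lower, but not beyond a set lower limit; inconclusive means change between -60% and -40%, or beyond the set limit; inactive means change above -40%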
Each line names hits and unclear results; the compound was inactive in the other large screens; ! = not confirmed by another sample. The list is not random: actives were taken first. Their share in the collection is about 1.6%.

CC(=O)c1ccc(O)c(C(N)=O)c1	none (no result: FBPA coupling cs, gsp ag, Giardia killer, gsp antag, RXFP1 ag)
O=C1CC2(CCCCC2)CC(=O)N1CCc1ccccc1	none (no result: FBPA coupling cs, RXFP1 ag)
N=c1c(C(=O)NCc2ccc3c(c2)OCO3)cc2c(=O)n3ccccc3nc2n1CC1CCCO1 (stereo not given)	gsp ag 28µM
Cc1c([N+](=O)[O-])cc(C(=O)Nc2ccc(Cc3ccncc3)cc2)cc1[N+](=O)[O-]	none
Cc1ccn2c(-c3csc(NCc4ccccc4)n3)c(C)nc2c1	gsp antag 40µM
O=C(Nc1cccc2c1CCCC2)c1cc([N+](=O)[O-])ccc1Cl	gsp ag inconclusive
CC1(C)Cc2c(c(-c3ccccc3)[nH]c(=O)c2C#N)CS1	none
CC(C)(C)CC(=O)Nc1nnc(C(F)(F)F)s1	none
CC(C)[n+]1ccn(C2=C([O-])c3ccccc3C(=O)/C2=N\S(=O)(=O)c2ccccc2)c1	FBPA coupling cs -44
Cc1cc(C)n(CCNC(=O)CC2C(=O)NCCN2Cc2ccccc2C(F)(F)F)n1 (stereo not given)	none
Cc1cccc(Nc2nnc(-c3ccc(N4CCOCC4)c([N+](=O)[O-])c3)c3ccccc23)c1	none
O=C(NN=C1CCC(=NNC(=O)c2ccccn2)CC1)c1ccccn1	none
COc1ccc(NC(=O)/C(Cl)=C(/Cl)S(=O)(=O)Cc2ccc(C)cc2)cn1	RXFP1 antagonist -71
Cc1ccc(-n2c(C)cc(C(=O)CSc3nncs3)c2C)cc1	FBPA coupling cs -33, gsp antag 25µM
O=C(CCCCCNc1nc(=S)[nH]c2ccccc12)NCCc1ccc(Cl)cc1	RXFP1 antagonist -65
O=S(=O)(NCC(c1ccco1)S(=O)(=O)c1cccs1)c1ccc(F)c(C(F)(F)F)c1 (stereo not given)	none (no result: FBPA coupling cs, gsp ag, Giardia killer, gsp antag)
O=C(Nc1nnc(C2CC2)s1)C1Cc2ccccc2CN1C(=O)c1ccco1 (stereo not given)	gsp ag inconclusive
CCCCCCCC/C=C/CCCCCCCC(=O)NCCOP(=O)(O)O	none (no result: gsp ag, Giardia killer, gsp antag, RXFP1 ag, RXFP1 antagonist)
CCOC(=O)c1c(NC(=O)COc2cccc3c2CCN(C)C3=O)sc2c1CCC2	gsp antag 14µM
O=C(NCCc1ccccc1)c1nc2c(nnn2Cc2ccccc2Cl)c(=O)[nH]1	gsp antag 40µM
COC[C@@H](c1ccc(C(F)(F)F)cc1)N1CCN(C2(C)CCN(C(=O)c3c(C)ncnc3C)CC2)C[C@H]1C	none (no result: FBPA coupling cs, gsp ag, Giardia killer, gsp antag, RXFP1 ag)
C1=CC2c3ccccc3NC(c3ccncc3)C2C1 (stereo not given)	FBPA coupling cs -41, gsp ag inconclusive
Cc1ccccc1N=Cc1ccc[nH]1	none (no result: FBPA coupling cs, RXFP1 ag, RXFP1 antagonist)
Cc1cc(C(=O)N/N=C/c2ccc([N+](=O)[O-])cc2)c2ccccc2n1	none
Cc1ccc(OCC(=O)OCc2cc(=O)n3ccsc3n2)cc1C	none (no result: FBPA coupling cs, gsp ag, Giardia killer, gsp antag, RXFP1 antagonist)
CCCCC(=O)C1=C(N2CCCC2)CC(C)(C)CC1=O	RXFP1 antagonist -62 (no result: FBPA coupling cs, RXFP1 ag)
CCCCCCCCCCCCCCCC(=O)OC(C)C	none (no result: FBPA coupling cs, gsp ag, Giardia killer, gsp antag, RXFP1 ag)
CN=C1C([N+](=O)[O-])=CC=C2C1=NC1(CCCCC1)N2O	FBPA coupling cs -45
COC(=O)c1ccccc1NC(=O)CCS(=O)(=O)c1nc(-c2ccc3c(c2)OCO3)cc(C(F)(F)F)n1	RXFP1 antagonist -63 (no result: FBPA coupling cs, gsp ag, Giardia killer, gsp antag)
CN1CCc2c(sc(N)c2C(N)=O)C1	FBPA coupling cs -33
CCOC(=O)c1c(NC(=O)c2ccc(S(=O)(=O)N3CCC(C)CC3)cc2)sc2c1CCN(C)C2	RXFP1 antagonist -63 (no result: FBPA coupling cs, gsp ag, Giardia killer, gsp antag)
COc1ccc(N2CCN(S(=O)(=O)c3ccc(CC(C)C)cc3)CC2)cc1	none (no result: FBPA coupling cs, gsp ag, Giardia killer, gsp antag, RXFP1 antagonist)
CCOC(=O)C1=C(C)NC(C)=C(C(=O)OCC)C1C(=O)OCC(=O)N1c2ccccc2CC1C (stereo not given)	gsp antag 11µM!
Cc1cc(NS(=O)(=O)c2ccc(Nc3nc(-c4ccc(C)c(C)c4)cs3)cc2)no1	gsp antag 22µM
CCCCC[n+]1ccn(C2=C([O-])c3ccccc3C(=O)/C2=N\S(=O)(=O)c2ccccc2)c1	gsp ag inconclusive (no result: FBPA coupling cs)
CC(C)(C)c1ccc(C(=O)Nc2onc3c2CCCC3)cc1	RXFP1 antagonist -60 (no result: FBPA coupling cs, gsp ag, Giardia killer, gsp antag)
Cc1cc(C)n2c(SCC(=O)Nc3cc(C)on3)nnc2n1	gsp ag 22µM
COc1ccc(N2C3=C(CC4=C2CC(C)(C)CC4=O)C(=O)CC(C)(C)C3)cc1	FBPA coupling cs -48
CCN1CCc2c(sc(N)c2C(N)=O)C1	gsp ag inconclusive

Screening data deposited in PubChem BioAssay by National Center for Advancing Translational Sciences (NCATS).
